Assay results from PubChem BioAssay (NCATS).
Values without a mark were called inactive. Records with an inconclusive call do not appear. Entries that show only a call come without a potency. The source made the active and inactive calls. Calls follow the shape of the dose curve; as a rule, active = well fitted curve in the direction sought with a large enough effect; inconclusive = small, poorly fitted or top-dose-only effect, or another doubt; inactive = no such curve, though single readings can be large; an effect the other way counts as inactive or inconclusive.

Assays:
[1] = target: Cytochrome P450 3A4 (Homo sapiens) (UniProt P08684); assay: qHTS Assay for Inhibitors and Substrates of Cytochrome P450 3A4 (AID 884); also: nearly all actives have a fitted effect of over 50% in size; also: potency is read from the fitted curve at half-maximal effect; as to activity change, negative = inhibition: series mostly up to about 57 µM
Cytochrome P450 3A4 (Homo sapiens), sequence (P08684 whole entry, looked up): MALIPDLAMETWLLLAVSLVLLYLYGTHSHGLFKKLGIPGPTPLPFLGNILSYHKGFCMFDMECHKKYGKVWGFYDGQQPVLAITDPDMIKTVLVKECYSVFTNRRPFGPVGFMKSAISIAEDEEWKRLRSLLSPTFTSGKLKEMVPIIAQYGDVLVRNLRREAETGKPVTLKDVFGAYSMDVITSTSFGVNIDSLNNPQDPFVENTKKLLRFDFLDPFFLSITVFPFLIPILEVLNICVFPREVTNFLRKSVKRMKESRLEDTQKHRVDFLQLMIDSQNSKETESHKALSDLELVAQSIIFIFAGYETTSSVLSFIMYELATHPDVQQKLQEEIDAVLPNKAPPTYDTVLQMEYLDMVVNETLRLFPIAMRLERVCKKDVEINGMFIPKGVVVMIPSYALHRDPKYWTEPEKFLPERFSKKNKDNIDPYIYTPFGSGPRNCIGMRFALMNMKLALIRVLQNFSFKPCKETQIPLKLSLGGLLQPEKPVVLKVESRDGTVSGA
Summary of the method: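 20 nM human CYP3A4 with 25 uM Luciferin-PPXE (at KM) in 200 mM KPO4, preincubated 10 min with compound; NADPH regeneration started a 60 min RT reaction. Luciferin detected by luminescence, normalized to 57 uM ketoconazole as full inhibition.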

[2] = Confirmation and Secondary Assay for Modulators of Hemoglobin Beta Chain Splicing at IVS2 654 locus (AID 910);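 also: per-well total GFP intensity by laser scanning cytometry after 2-day treatment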
Summary of the method: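 HeLa cells stably carrying EGFP interrupted by mutant beta-globin IVS2-654 intron (CMV-driven) were treated with compound for 2 days at 37C; corrected splicing was scored as total peak GFP intensity per well (488 nm excitation, 500-520 nm emission).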

[3] = Confirmation and Secondary Assay for Modulators of Hemoglobin Beta Chain Splicing at IVS2 705 locus (AID 930);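 also: HeLa cells stably expressing the EGFP-705 splicing reporter; GFP fluorescence per well restored by corrected splicing of the IVS2-705 intron in EGFP; series mostly up to about 46 µM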
Summary of the method: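 Assay measures total GFP intensity per well in HeLa EGFP-705 cells after 2 days with compound; mis-splicing normally truncates EGFP, so fluorescence indicates corrected splicing.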

[4] = target: Cytochrome P450 3A4 (Homo sapiens) (UniProt P08684); assay: qHTS Assay for Activators of Cytochrome P450 3A4 (AID 885); also: nearly all actives have a fitted effect of over 65% in size; also: potency is read from the fitted curve at half-maximal effect
Summary of the method: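 Steps: enzyme/substrate mix dispensed; compound added, 10 min RT; NADPH regeneration solution added, 60 min RT; luciferin detection buffer stops reaction; 20 min later luminescence measured.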

[5] = target: Cytochrome P450 2D6 (Homo sapiens) (UniProt P10635); assay: qHTS Assay for Inhibitors and Substrates of Cytochrome P450 2D6 (AID 891); also: nearly all actives have a fitted effect of over 60% in size; also: potency is read from the fitted curve at half-maximal effect;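 as to activity change, negative = inhibition: luciferin methyl ether substrate demethylated by CYP2D6 with NADPH regeneration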
Cytochrome P450 2D6 (Homo sapiens), sequence (P10635 whole entry, looked up): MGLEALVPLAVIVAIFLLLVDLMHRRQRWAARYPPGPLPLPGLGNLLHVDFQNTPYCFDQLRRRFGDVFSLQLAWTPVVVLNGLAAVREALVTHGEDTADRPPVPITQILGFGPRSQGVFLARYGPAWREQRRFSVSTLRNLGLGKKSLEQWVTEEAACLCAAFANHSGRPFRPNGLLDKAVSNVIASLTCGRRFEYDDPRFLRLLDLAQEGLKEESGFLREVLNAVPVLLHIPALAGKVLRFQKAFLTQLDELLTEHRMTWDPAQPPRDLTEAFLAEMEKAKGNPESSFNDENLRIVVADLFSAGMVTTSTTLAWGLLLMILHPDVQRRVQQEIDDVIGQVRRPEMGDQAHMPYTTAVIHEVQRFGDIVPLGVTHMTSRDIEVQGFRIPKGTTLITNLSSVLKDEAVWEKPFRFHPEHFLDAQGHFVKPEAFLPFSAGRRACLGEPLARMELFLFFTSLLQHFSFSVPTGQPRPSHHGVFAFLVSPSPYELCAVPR
Summary of the method: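 Human CYP2D6 (5 nM) with 30 uM Luciferin-ME EGE (at Km) in 100 mM KPO4, compound preincubated 10 min, then NADPH regeneration system for 60 min at room temperature. Luciferin read by luminescence; normalized to 1.43 uM quinidine.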

[6] = target: Alpha-galactosidase (Coffea arabica) (UniProt Q42656); assay: Counterscreen for Glucocerebrosidase Inhibitors: qHTS Assay for Coffee Bean alpha-Galactosidase at pH 4.5 (AID 957); also: series mostly up to about 77 µM
Alpha-galactosidase (Coffea arabica), sequence (Q42656 whole entry, looked up): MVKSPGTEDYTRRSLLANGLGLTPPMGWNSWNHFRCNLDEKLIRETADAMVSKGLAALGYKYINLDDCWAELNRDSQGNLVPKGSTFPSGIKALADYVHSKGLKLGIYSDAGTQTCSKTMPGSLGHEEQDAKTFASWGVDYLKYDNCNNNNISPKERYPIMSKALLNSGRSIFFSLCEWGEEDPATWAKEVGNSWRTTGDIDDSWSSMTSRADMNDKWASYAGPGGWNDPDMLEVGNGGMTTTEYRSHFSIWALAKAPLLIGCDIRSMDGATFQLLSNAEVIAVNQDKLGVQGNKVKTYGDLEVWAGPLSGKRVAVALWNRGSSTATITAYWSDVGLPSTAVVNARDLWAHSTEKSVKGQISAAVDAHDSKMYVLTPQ
Summary of the method: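 Coffee bean alpha-galactosidase 2 nM, substrate 4-MU-alpha-Gal 80 uM, pH 4.5 citrate/Tween-20, 20 min RT. Cpd titration 0.7 nM–77 uM. Stop pH 10, fluorescence 365/440 nm; Hill-equation AC50.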

[7] = target: Alpha-galactosidase (Coffea arabica) (UniProt Q42656); assay: Counterscreen for Glucocerebrosidase Inhibitors: qHTS Assay for Coffee Bean alpha-Galactosidase at pH 5.9 (AID 998)
Summary of the method: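 Green coffee bean enzyme (2 nM final) was incubated with compounds (0.7 nM–77 uM) and 4-methylumbelliferyl alpha-D-galactopyranoside (80 uM) in citrate buffer pH 5.9, 20 min at room temperature. High-pH stop; fluorescence 365/440 nm; AC50 from Hill fits.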

[8] = target: Cytochrome P450 2C19 (Homo sapiens) (UniProt P33261); assay: qHTS Assay for Inhibitors and Substrates of Cytochrome P450 2C19 (AID 899); also: nearly all actives have a fitted effect of over 60% in size; also: potency is read from the fitted curve at half-maximal effect
Cytochrome P450 2C19 (Homo sapiens), sequence (P33261 whole entry, looked up): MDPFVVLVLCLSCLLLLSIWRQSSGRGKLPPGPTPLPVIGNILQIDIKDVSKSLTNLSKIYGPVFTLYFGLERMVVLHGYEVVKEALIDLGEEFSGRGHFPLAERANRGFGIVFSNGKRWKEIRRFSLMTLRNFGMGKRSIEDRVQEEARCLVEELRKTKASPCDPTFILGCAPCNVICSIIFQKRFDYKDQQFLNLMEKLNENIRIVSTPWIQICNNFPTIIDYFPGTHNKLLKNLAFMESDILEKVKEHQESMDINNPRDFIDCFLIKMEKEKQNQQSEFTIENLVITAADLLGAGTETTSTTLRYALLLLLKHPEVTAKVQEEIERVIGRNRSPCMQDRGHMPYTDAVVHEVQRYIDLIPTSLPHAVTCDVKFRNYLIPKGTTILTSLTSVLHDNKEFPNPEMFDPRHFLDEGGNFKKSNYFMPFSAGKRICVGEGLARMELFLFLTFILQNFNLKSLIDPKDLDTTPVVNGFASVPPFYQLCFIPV
Summary of the method: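 In 50mM KPO4, the reaction held 5nM enzyme and KM-level (10uM) Luciferin-H EGE; it ran 60 min at 37C after NADPH regeneration and a 10 min compound preincubation. Luminescence values were scaled to 57uM ketoconazole as complete inhibition.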

[9] = target: Muscarinic acetylcholine receptor M1 (Rattus norvegicus) (UniProt P08482); assay: qHTS Assay for Antagonists of Acetylcholine Muscarinic M1 Receptor: Measurement of IP-One Response (AID 944); also: potency is read from the fitted curve at half-maximal effect; nearly all actives have a fitted effect of over 75% in size
Muscarinic acetylcholine receptor M1 (Rattus norvegicus), sequence (P08482 whole entry, looked up): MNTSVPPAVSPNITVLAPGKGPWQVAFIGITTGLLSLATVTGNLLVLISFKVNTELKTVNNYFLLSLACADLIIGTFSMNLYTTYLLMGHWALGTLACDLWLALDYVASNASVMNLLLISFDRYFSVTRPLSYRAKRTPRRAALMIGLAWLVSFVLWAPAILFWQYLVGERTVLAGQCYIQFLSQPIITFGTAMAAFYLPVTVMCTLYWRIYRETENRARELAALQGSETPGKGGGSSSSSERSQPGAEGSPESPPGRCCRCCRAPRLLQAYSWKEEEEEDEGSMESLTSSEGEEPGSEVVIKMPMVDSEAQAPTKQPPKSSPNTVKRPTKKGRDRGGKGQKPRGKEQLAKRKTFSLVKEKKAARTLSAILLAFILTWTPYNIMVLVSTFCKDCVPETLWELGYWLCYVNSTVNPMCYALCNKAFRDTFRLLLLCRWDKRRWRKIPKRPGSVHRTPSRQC
Summary of the method: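 M1-CHO (rat), 2000 cells/well, overnight recovery; cpd 10 min; carbachol EC80 (200 nM), 30 min, HEPES buffer + 50 mM LiCl pH 7.4; IP-One HTRF, Ex 337, Em 620/665 nm.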

Q: Which Potency [1] does the source give for `CC(C)=CCCC1(C)C=Cc2c(O)c3c(c(CC=C(C)C)c2O1)OC12C(CC4CC1C(C)(C)OC2(C/C=C(/C)C(=O)O)C4O)C3=O` (centres undefined) here?
A: inactive

Q: And the Potency [2]?
A: inactive

Q: And the outcome [3]?
A: inactive

Q: With `Cc1ccc2oc(-c3ccccc3)cc(=O)c2c1` as the compound, how does the Potency [1] read?
A: 10 µM (active)

Q: And the Potency [4]?
A: inactive

Q: Which Potency [4] does the source give for `[O-]/[N+](=N\O)c1ccccc1` here?
A: inactive

Q: What does the source list for `COc1ccc2c(c1)CN([C@H](C)[C@@H]1CC[C@@H]3[C@H]4CC[C@H]5C[C@@H](O)CC[C@@]5(C)[C@H]4CC[C@]31C)CO2`?
A: activity change, negative = inhibition [1]: 321% [at 11.4 µM]; Potency [4]: 3.98 µM (active); Potency [5]: 3.16 µM (active)

Q: With `Cc1c(N=C=O)cccc1N=C=O` as the compound, how does the Potency [4] read?
A: inactive

Q: What does the source list for `OC[C@@H]1O[C@@H](n2cnc3cncnc32)[C@@H](O)[C@H]1O`?
A: Potency [1]: inactive; outcome [6]: inactive; outcome [7]: inactive

Q: What does the source list for `CCCCCCCCCc1ccc(OCCOCCOCCOCCOCCOCCOCCOCCOCCO)cc1`?
A: Potency [1]: 31.6 µM (active); Potency [4]: inactive

Q: For `c1cc(Cc2cnc[nH]2)ccn1`, which Potency [1] is on record?
A: 3.98 µM (active)

Q: And the Potency [4]?
A: inactive

Q: With `O=S(=O)(O)c1cc(N=C=S)ccc1/C=C/c1ccc(N=C=S)cc1S(=O)(=O)O` as the compound, how does the Potency [1] read?
A: 12.6 µM (active)

Q: And the Potency [4]?
A: inactive

Q: What does the source list for `CC(=O)OC1C[C@]2(C)C(C(C)=O)CCC2C2CCC3=CC(=O)CC[C@@]3(C)C12` (some centres undefined)?
A: Potency [1]: 7.94 µM (active); Potency [4]: inactive

Q: Which results are given for `N#CC(C#N)=NNc1cccc(Cl)c1`?
A: Potency [1]: 1.26 µM (active); Potency [4]: inactive

Q: Which Potency [1] does the source give for `CC(=O)OCC(=O)[C@@]1(O)CCC2C3CC[C@H]4CC(O)CC[C@@]4(C)C3C(=O)C[C@]21C` (some centres undefined) here?
A: 12.6 µM (active)

Q: What about the Potency [4] of the same compound?
A: inactive

Q: What does the source list for `COc1cc2c(cc1OC)[C@@H]1C(=O)c3ccc4c(c3OC1CO2)CC(C(C)C)O4` (some centres undefined)?
A: Potency [1]: 25.1 µM (active); Potency [4]: inactive; Potency [2]: inactive; outcome [3]: inactive

Q: Which activity change, positive = activation [4] does the source give for `COC(=O)[C@H]1[C@H](c2ccccc2)C(=O)[C@@]2(O)c3ccccc3O[C@@]12c1ccccc1` here?
A: -48.2% [at 11.4 µM]

Q: For `CC[C@]1(O)CC(O[C@@H]2CC(N(C)C)C(O)C(C)O2)c2c(cc3c(c2O)C(=O)c2c(O)ccc(O)c2C3=O)C1C(=O)OC` (some centres undefined), which Potency [1] is on record?
A: inactive

Q: And the Potency [2]?
A: inactive

Q: And the outcome [3]?
A: inactive

Q: Which activity change, positive = activation [4] does the source give for `COC(=O)[C@H]1[C@@H](c2ccccc2)[C@@]2(c3ccccc3)Oc3ccccc3[C@@]1(O)[C@@H]2O` here?
A: -40.9% [at 11.4 µM]

Q: What about the activity change, negative = inhibition [5] of the same compound?
A: 40.2% [at 11.4 µM]

Q: With `N[C@H](CCC(=O)N[C@H](CSN=O)C(=O)NCC(=O)O)C(=O)O` as the compound, how does the Potency [8] read?
A: 1.58 µM (active)

Q: And the outcome [6]?
A: inactive

Q: Which Potency [4] does the source give for `COC(=O)CCC(C)C1CCC2C3C(O)C[C@@H]4CC(O)CC[C@@]4(C)C3CC(O)[C@]12C` (some centres undefined) here?
A: inactive

Q: For `CCC(=O)OC1CCC2C3CCc4cc(O)ccc4C3CC[C@]12C` (some centres undefined), which Potency [4] is on record?
A: inactive

Q: What does the source list for `CC(C)CCC[C@@H](C)[C@@H]1CC[C@@H]2[C@H]3CC[C@H]4C[C@@H](N)CC[C@@]4(C)[C@@H]3CC[C@]21C`?
A: activity change, negative = inhibition [5]: 11% [at 11.4 µM]; activity, negative = inhibition [8]: 61.6% [at 11.4 µM]

Q: What does the source list for `COC(=O)[C@]1(C)CC[C@@]2(C)CC[C@@]3(C)C4=CCc5c(cc(O)c(O)c5C)[C@]4(C)CC[C@@]3(C)C2C1` (some centres undefined)?
A: Potency [4]: inactive; Potency [2]: inactive; outcome [3]: inactive

Q: Which Potency [4] does the source give for `CCC(C(=O)C(C)C(O)C(C)CCc1ccc(C)c(O)c1C(=O)O)C1OC(CC)(C2CC[C@@](O)(CC)C(C)O2)CC1C` (some centres undefined) here?
A: inactive

Q: For `c1ccc2c(c1)-c1ccccc1C2N1CC2CCC(CC2)C1`, which Potency [5] is on record?
A: 3.98 µM (active)

Q: Which Potency [8] does the source give for `C=C(CO)[C@H]1Cc2c(ccc3c2O[C@H]2COc4cc(OC)c(OC)cc4[C@@H]2C3=O)O1` here?
A: 5.01 µM (active)

Q: Which results are given for `O=C1OC(=O)[C@@H]2[C@@H]1[C@@H]1CC[C@H]2O1`?
A: Potency [5]: inactive; outcome [6]: inactive; outcome [7]: inactive

Q: For `C[C@@H]1Cc2ccccc2N1NC(=O)c1ccc(Cl)c(S(N)=O)c1` (some centres undefined), which Potency [4] is on record?
A: inactive

Q: For `Clc1ccc(C(c2ccc(Cl)cc2)n2cc[n+](C[C@@H](OCc3ccc(Cl)cc3Cl)c3ccc(Cl)cc3Cl)c2)cc1`, which Potency [4] is on record?
A: inactive

Q: What about the Potency [9] of the same compound?
A: 14.1 µM (active)

Q: And the outcome [6]?
A: inactive

Q: What about the outcome [7] of the same compound?
A: inactive

Q: Which Potency [4] does the source give for `C[C@]12CCC3c4ccc(OC(=O)c5ccccc5)cc4CCC3C1CCC2=O` (some centres undefined) here?
A: inactive

Q: Which Potency [4] does the source give for `COc1cc2ccc(=O)oc2c2ccoc12` here?
A: inactive

Q: And the Potency [2]?
A: inactive

Q: What about the outcome [3] of the same compound?
A: inactive
